Reference: PubChem BioAssay AID1159580 (chemical genetic matrix, 2015)
Screen size: about 5,500 compounds; about 2,000 (36%) were called active. About 18% were inconclusive and are not listed. Rule as the data show it: active = normalized growth mostly below about 0.91 (no sharp cut-off); inconclusive = no clear call, values can overlap the other calls; inactive = mostly above about 0.92. The list shows a part of the results.

Assay: chemical genetic growth profiling, strain panel (AID 1159580);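 also: tested at 20 µM; growth read once vehicle control cultures reached saturation at 30 °C; 1 = growth at the plate median or of vehicle wells; lower values mean less growth of the strain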
Details: growth OD

Measured: normalized growth

O=C(O)c1ccccc1O
inactive: S. cerevisiae deletion strains, locus YJR066W, strain TOR1, hits give low values 0.951 | S. cerevisiae deletion strains, locus YJR075W, strain HOC1, hits give low values 1.01 | S. cerevisiae deletion strains, locus YKL009W, strain mrt4, hits give low values 1.05 | S. cerevisiae deletion strains, locus YKL068W, hits give low values 0.982 | S. cerevisiae deletion strains, locus YKL085W, strain MDH1 (second series), hits give low values 0.989 | S. cerevisiae deletion strains, locus YKL085W, strain MDH1, hits give low values 0.989 | S. cerevisiae deletion strains, locus YKL160W, strain elf1, hits give low values 0.971 | S. cerevisiae deletion strains, locus YKL190W, strain CNB1, hits give low values 0.998 | S. cerevisiae deletion strains, locus YKR001C, strain vps1, hits give low values 1.02 | S. cerevisiae deletion strains, locus YKR091W, strain srl3, hits give low values 0.99 | S. cerevisiae deletion strains, locus YLL001W, strain dnm1, hits give low values 0.97 | S. cerevisiae deletion strains, locus YLL026W, hits give low values 0.991 | S. cerevisiae deletion strains, locus YLL041C, strain sdh2, hits give low values 0.99 | S. cerevisiae deletion strains, locus YLR027C, strain aat2, hits give low values 0.997 | S. cerevisiae deletion strains, locus YLR039C, strain RIC1, hits give low values 0.978 | S. cerevisiae deletion strains, locus YLR058C, strain SHM2, hits give low values 0.994 | S. cerevisiae deletion strains, locus YLR102C, strain apc9, hits give low values 1.01 | S. cerevisiae deletion strains, locus YLR113W, strain HOG1, hits give low values 0.987 | S. cerevisiae deletion strains, locus YLR221C, strain rsa3, hits give low values 1 | S. cerevisiae deletion strains, locus YLR258W, strain gsy2, hits give low values 0.979 | S. cerevisiae deletion strains, locus YLR262C, strain YPT6 (second series), hits give low values 0.957 | S. cerevisiae deletion strains, locus YLR262C, strain YPT6, hits give low values 0.973 | S. cerevisiae deletion strains, locus YLR268W, strain sec22, hits give low values 1.04 | S. cerevisiae deletion strains, locus YLR320W, strain mms22, hits give low values 1.03 | S. cerevisiae deletion strains, locus YLR330W, strain CHS5, hits give low values 1 | S. cerevisiae deletion strains, locus YLR342W, strain FKS1 (second series), hits give low values 1.01 | S. cerevisiae deletion strains, locus YLR342W, strain FKS1, hits give low values 0.975 | S. cerevisiae deletion strains, locus YLR357W, strain rsc2, hits give low values 0.956 | S. cerevisiae deletion strains, locus YLR370C, strain arc18, hits give low values 0.988 | S. cerevisiae deletion strains, locus YLR371W, strain rom2, hits give low values 1.01 | S. cerevisiae deletion strains, locus YLR384C, strain iki3, hits give low values 0.96 | S. cerevisiae deletion strains, locus YLR418C, strain cdc73, hits give low values 1.01 | S. cerevisiae deletion strains, locus YML016C, strain PPZ1, hits give low values 1 | S. cerevisiae deletion strains, locus YML032C, strain rad52, hits give low values 1.04 | S. cerevisiae deletion strains, locus YML120C, strain ndi1, hits give low values 0.985 | S. cerevisiae deletion strains, locus YML124C, strain tub3, hits give low values 1.01 | S. cerevisiae deletion strains, locus YMR058W, strain fet3, hits give low values 0.998 | S. cerevisiae deletion strains, locus YMR078C, strain ctf18, hits give low values 1.02 | S. cerevisiae deletion strains, locus YMR125W, strain sto1, hits give low values 0.923 | S. cerevisiae deletion strains, locus YMR129W, hits give low values 0.971 | S. cerevisiae deletion strains, locus YMR205C, strain PFK2, hits give low values 0.985 | S. cerevisiae deletion strains, locus YMR223W, strain ubp8, hits give low values 1.02 | S. cerevisiae deletion strains, locus YMR231W, strain pep5, hits give low values 0.976 | S. cerevisiae deletion strains, locus YMR307W, strain GAS1, hits give low values 0.965 | S. cerevisiae deletion strains, locus YNL067W, strain RPL9B, hits give low values 0.998 | S. cerevisiae deletion strains, locus YNL071W, strain lat1, hits give low values 0.986 | S. cerevisiae deletion strains, locus YNL153C, strain GIM3, hits give low values 1.01 | S. cerevisiae deletion strains, locus YNL183C, strain NPR1, hits give low values 0.951 | S. cerevisiae deletion strains, locus YNL209W, strain ssb2, hits give low values 0.968 | S. cerevisiae deletion strains, locus YNL233W, strain BNI4, hits give low values 1 | S. cerevisiae deletion strains, locus YNL248C, strain rpa49, hits give low values 0.958 | S. cerevisiae deletion strains, locus YNL250W, strain rad50, hits give low values 1 | S. cerevisiae deletion strains, locus YNL271C, strain bni1, hits give low values 0.995 | S. cerevisiae deletion strains, locus YNL298W, strain CLA4, hits give low values 1.02 | S. cerevisiae deletion strains, locus YNL307C, strain MCK1, hits give low values 1.02 | S. cerevisiae deletion strains, locus YNL322C, strain KRE1 (second series), hits give low values 0.974 | S. cerevisiae deletion strains, locus YNR049C, strain mso1, hits give low values 0.979 | S. cerevisiae deletion strains, locus YNR052C, strain pop2, hits give low values 1.02 | S. cerevisiae deletion strains, locus YOL006C, strain TOP1, hits give low values 1.09 | S. cerevisiae deletion strains, locus YOL012C, strain htz1 1.01 | S. cerevisiae deletion strains, locus YOL147C, strain pex11, hits give low values 1.01 | S. cerevisiae deletion strains, locus YOR001W, strain rrp6, hits give low values 0.982 | S. cerevisiae deletion strains, locus YOR061W, strain CKA2, hits give low values 0.999 | S. cerevisiae deletion strains, locus YOR069W, strain VPS5, hits give low values 0.993 | S. cerevisiae deletion strains, locus YOR070C, strain gyp1, hits give low values 0.982 | S. cerevisiae deletion strains, locus YOR080W, strain dia2, hits give low values 0.983 | S. cerevisiae deletion strains, locus YOR083W, strain WHI5, hits give low values 0.988 | S. cerevisiae deletion strains, locus YOR106W, strain vam3, hits give low values 0.952 | S. cerevisiae deletion strains, locus YOR136W, strain idh2, hits give low values 1.02 | S. cerevisiae deletion strains, locus YOR144C, strain elg1, hits give low values 1.01 | S. cerevisiae deletion strains, locus YOR184W, strain ser1, hits give low values 1.02 | S. cerevisiae deletion strains, locus YOR231W, strain MKK1, hits give low values 0.98 | S. cerevisiae deletion strains, locus YOR265W, strain rbl2, hits give low values 0.976 | S. cerevisiae deletion strains, locus YOR270C, strain vph1, hits give low values 0.944 | S. cerevisiae deletion strains, locus YOR290C, strain snf2, hits give low values 1 | S. cerevisiae deletion strains, locus YOR316C, strain cot1, hits give low values 1.02 | S. cerevisiae deletion strains, locus YPL051W, strain arl3, hits give low values 0.986 | S. cerevisiae deletion strains, locus YPL078C, strain atp4, hits give low values 0.961 | S. cerevisiae deletion strains, locus YPL106C, strain sse1, hits give low values 0.954 | S. cerevisiae deletion strains, locus YPL240C, strain hsp82, hits give low values 0.976 | S. cerevisiae deletion strains, locus YPL256C, strain CLN2, hits give low values 1.05 | S. cerevisiae deletion strains, locus YPR119W, strain clb2, hits give low values 1.01 | S. cerevisiae deletion strains, locus YPR141C, strain kar3, hits give low values 0.994 | S. cerevisiae deletion strains, locus YPR163C, strain tif3, hits give low values 1.01 | S. cerevisiae deletion strains, locus YPR167C, strain met16, hits give low values 1.01 | S. cerevisiae deletion strains, strain wtn01, hits give low values 1.01 | S. cerevisiae strains, strain wild type, hits give low values 0.999
